In PubChem BioAssay AID449762 (Southern Research Specialized Biocontainment Screening …, 2010) one finds inhibition data, which are given here for 95 compounds.

Screen size: about 330,000 compounds; about 1,900 (0.58%) were called active. About 4% were inconclusive and are not listed. Only a sample is shown. Results with a measured potency or affinity are listed apart. A number with no mark means an inactive call. Rule as the data show it: inconclusive = inhibition above about 70% without an active follow-up result; inactive = below that.

The experiment can be described thus: M. tuberculosis growth inhibition, HTS (AID 449762).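 Also: bacterial growth assessed after seven days of incubation.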 Conditions: M. tuberculosis H37Rv growth inhibition, 7H9 media; at 25 µM; hits give high values.
As for `Cc1ccc(S(=O)(=O)NCC(=O)N(CC(=O)NCC2CCCO2)c2ccc(Cl)cc2)cc1` (stereo not given), the inhibition – broadly, the relative decrease from the control value, in per cent – is -3.29%.

In the case of `COc1ccc(C(=O)NNC(=O)CSc2nc3c(c(=O)n(C)c(=O)n3C)n2C)cc1`, the inhibition is 1.02%.

In the case of `COc1cc(NC(=O)C[n+]2ccc(C(=O)c3ccccc3)cc2)cc(OC)c1`, the inhibition is -7.81%.

In the case of `O=C(Nc1ccc(C(F)(F)F)cc1)c1ccccc1`, the inhibition is 0.07%.

As to `C[C@@H](CN1C(=O)C(=O)NC[C@@H]1Cc1ccc(O)cc1)NC(=O)Cc1ccccc1`, the inhibition was -2.19%.

As for `Cn1cccc1-c1cc(C(=O)N/N=C/c2ccc(F)cc2)[nH]n1`, the inhibition is -3.95%.

In the case of `CN(Cc1ccco1)c1ncnc2ccc(-c3ccoc3)cc12`, the inhibition is 17.5%.

Turning to `Cc1sc2ncnc(N(C)Cc3ccco3)c2c1C`, the inhibition is -1.32%.

With `CCOC(=O)C1=NN(c2ccccc2)C(c2ccccc2)CC1=O` (stereo not given), the inhibition is 12.7%.

In the case of `C=CCOc1ccc(C2CC(C)=NN2c2ccccc2)cc1` (stereo not given), the inhibition was 3.55%.

On to `O=C1c2ccccc2C(=O)N1c1ccc(Cl)cc1`, for which the inhibition is -5.93%.

As to `Cc1ccc(N2C(=O)C3C(c4ccccc4)(C2=O)C3(c2ccccc2)c2ccccc2)cc1` (stereo not given), the inhibition was 20.2%.

Consider `O=c1c(Br)c(NCc2ccccc2)cnn1-c1ccc(F)cc1`, for which the inhibition was -5.73%.

With `Cn1nnnc1Sc1ccc(C(=O)O)cc1[N+](=O)[O-]`, the inhibition was 2.4%.

Consider `O=C(O)c1ccc(Sc2nnnn2-c2ccccc2)c([N+](=O)[O-])c1`, for which the inhibition was 3.58%.

For the compound `COc1ccc(C(=O)c2ccc(N3CCN(C4CC(=O)NC4=O)CC3)cc2)cc1F` (stereo not given), the inhibition was 0.26%.

Regarding `Nc1ncnc(Sc2ccccc2)c1[N+](=O)[O-]`, the inhibition was -0.35%.

On to `Cc1nc(Sc2ccccc2)c(C#N)c(C)c1[N+](=O)[O-]`, for which the inhibition was 3.11%.

Regarding `C=CCNC(=O)COc1cc(C)cc(C)c1C`, the inhibition is -2.5%.

Regarding `CCOc1ccc(CCNC(=O)Cn2c(=O)c3cccn3c3cccnc32)cc1`, the inhibition is -8.95%.

In the case of `Cn1cnc([N+](=O)[O-])c1Sc1ccccc1`, the inhibition was -3.64%.

Take `Cc1ccc(Sc2c([N+](=O)[O-])ncn2C)cc1`: the inhibition is -9.59%.

Consider `Cc1cc(OC(=O)C(c2ccccc2)c2ccccc2)c([N+](=O)[O-])c(=O)[nH]1`, for which the inhibition is 1.27%.

For `CC1=NN2C(=N)/C(=C\c3cc(C)n(-c4ccccc4)c3C)C(=O)N=C2S1`, the inhibition was -0.68%.

As to `NC(=O)CSc1n[nH]c(=O)n1CCc1ccccc1`, the inhibition is -5.89%.

Take `CCCCCCN1Cc2ccccc2C1`: the inhibition is 3.68%.

For the compound `O=c1ccsn1Cc1ccccc1`, the inhibition is 2.59%.

For `c1ccc(CCNCCCOc2cccc3ccccc23)cc1`, the inhibition was 40.1%.

As to `Cc1ccc(OCCCCNC(C)c2ccccc2)c(C)c1` (stereo not given), the inhibition is 7.81%.

In the case of `C#CCNC(=O)C1=C[C@H](c2ccc3c(c2)OCO3)C[C@H](OCc2ccc(CO)cc2)O1`, the inhibition was 6.55%.

Consider `COc1ccccc1N1CCN(CC(=O)Nc2nc(C)c(C(=O)N(C)C)s2)CC1`, for which the inhibition is 0.78%.

`Nc1nc(-c2cc3ccccc3o2)cs1`: the inhibition is 27.5%.

As to `CN1CCN(c2nc(-c3cc4ccccc4o3)cs2)CC1`, the inhibition was 1.67%.

As for `COc1ccc2[nH]c(C)c(CCN(Cc3cccs3)C(=S)Nc3ccccc3)c2c1`, the inhibition is -7.77%.

Take `CCCCn1cnc2c1c(=O)n(CC(=O)c1cc(C)n(C)c1C)c(=O)n2CC(C)C`: the inhibition was 5.57%.

Regarding `Cc1ccc(CN2CCN(Cc3ccc4c(c3)OCCO4)CC2CCO)cc1` (stereo not given), the inhibition is -5.47%.

As for `O=C(c1nc2ccccc2[nH]1)c1ccccc1[N+](=O)[O-]`, the inhibition was 13%.

Consider `CN(c1ccccc1)c1nc(-n2ccnc2)nc(-n2ccnc2)n1`, for which the inhibition was 5.05%.

For the compound `COc1nc(N(c2ccccc2)c2ccccc2)nc(-n2ccnc2)n1`, the inhibition was 34.2%.

In the case of `c1ccc(N(c2ccccc2)c2nc(-n3ccnc3)nc(-n3ccnc3)n2)cc1`, the inhibition is -9.38%.

For the compound `CCCCNc1nc(-c2ccccc2)nc(-n2ccnc2)n1`, the inhibition is 10%.

For the compound `COC(=O)c1ccc(C2c3c(oc4ccc(F)cc4c3=O)C(=O)N2CCO)cc1` (stereo not given), the inhibition is -6.43%.

Regarding `COc1ccccc1NC(=O)c1ccc2nsnc2c1`, the inhibition was 5.74%.

Take `CCN1C(=O)C(CC(=O)NCCc2ccccc2)N(NC(=O)c2cccnc2)C1=S` (stereo not given): the inhibition is 12%.

Take `Clc1ccccc1N=C1SCCS1`: the inhibition was -6.64%.

In the case of `CSc1ncccc1C(=O)N(C)CC(=O)Nc1ccc(Cl)c(C(F)(F)F)c1`, the inhibition is -3%.

On to `COc1ccccc1N1CCN(C(=O)C2CCN(S(=O)(=O)c3ccc(F)cc3)CC2)CC1`, for which the inhibition is -1.53%.

Regarding `CC(=O)Nc1cc(C(=O)N2CCc3ccccc3C2)ccc1Sc1ccc(Cl)cc1`, the inhibition was 2.06%.

`Cc1nc2c(C)cccn2c(=O)c1NC(=O)c1cccs1`: the inhibition was -5.13%.

On to `C=CCNc1oc(-c2ccc(OC)cc2)nc1C#N`, for which the inhibition is 4.44%.

As for `C=CCNc1oc(-c2ccc(Cl)cc2)nc1C#N`, the inhibition is 47.3%.

For the compound `NS(=O)(=O)c1ccc(NC(=O)CSc2nnc(Cc3cccs3)n2-c2ccccc2)cc1`, the inhibition was 10.1%.

In the case of `O=C(/C=C/c1ccccc1)N1CCN(c2ccccn2)CC1`, the inhibition is -12.8%.

On to `CCc1cc[n+](C2=C([O-])c3ccccc3C(=O)/C2=N\S(=O)(=O)c2cccs2)cc1`, for which the inhibition was 2.09%.

For the compound `O=C1/C(=N\S(=O)(=O)c2cccs2)C([n+]2ccccc2)=C([O-])c2ccccc21`, the inhibition is -2.62%.

In the case of `CCCCC1(C(=O)OCC)CC(CN2CCOCC2)OC1=O` (stereo not given), the inhibition is -5.65%.

For `CN1CCN(c2ccc(NC(=O)c3cccs3)cc2)CC1`, the inhibition was 0.58%.

Regarding `COC(=O)C1=C(C)Nc2[nH]c(=S)[nH]c(=O)c2C1c1ccc(OC)cc1` (stereo not given), the inhibition was -7.09%.

In the case of `COc1cc(/C=N/Nc2nc(Nc3ccccc3)nc(N3CCCCC3)n2)ccc1OCC(=O)O`, the inhibition is 58.2%.

Regarding `O=C(O)COc1ccc(/C=N/Nc2nc(Nc3ccccc3)nc(N3CCCCC3)n2)cc1`, the inhibition was 23.6%.

Turning to `N/C(=N\OC(=O)CC1CCCCC1)c1ccc([N+](=O)[O-])cc1`, the inhibition was -1.51%.

Consider `CCCn1c(=N)c(C(=O)NCC2CCCO2)cc2c(=O)n3cccc(C)c3nc21` (stereo not given), for which the inhibition is -2.2%.

In the case of `CCOCCCn1c(=N)c(C(=O)NCc2ccc3c(c2)OCO3)cc2c(=O)n3cccc(C)c3nc21`, the inhibition is 68.2%.

Consider `Brc1ccc(-c2csc(Nc3nc(-c4ccc(Br)cc4)cs3)n2)cc1`, for which the inhibition was 8.54%.

Regarding `Brc1ccc(-c2csc(-c3ccncc3)n2)cc1`, the inhibition was 36.4%.

With `Cc1ccc(NC(=S)N2CCN(c3ccccn3)CC2)c(C)c1`, the inhibition was 5.35%.

Regarding `Cc1c(N=NC2=C(O)CC(C)(C)CC2=O)cc2c(c1[N+](=O)[O-])C(C)(C)CC2(C)C`, the inhibition is 6%.

With `O=[N+]([O-])c1ccc(Nc2ccc(F)cc2)nc1`, the inhibition was -2.27%.

Consider `COc1ccc(NC(=O)COC(=O)c2cc3c(s2)CCC3)cc1`, for which the inhibition is 9.83%.

`NC(=O)c1ccc(NC(=O)COC(=O)c2cc3c(s2)CCC3)cc1`: the inhibition was 6.74%.

For the compound `CCN1CCN(c2nc(C)c3c(n2)CC(C)CC3=O)CC1` (stereo not given), the inhibition was 11.3%.

With `COC(=O)c1ccc(COc2cc([N+](=O)[O-])cc3cccnc23)o1`, the inhibition is -2.4%.

Consider `COC(=O)c1ccc(COc2cc([N+](=O)[O-])cc3cccnc23)cc1`, for which the inhibition is 3.92%.

For `O=C(CN1c2ccccc2Sc2ccccc21)N/N=C/c1ccc(Cl)cc1Cl`, the inhibition was 4%.

For the compound `COc1ccccc1C(=O)NNC(=O)C12CC3CC(CC(C3)C1)C2`, the inhibition is -6.93%.

Take `Cc1ccc2c(CN3CCN(Cc4ccccc4)CC3)cc(=O)oc2c1C`: the inhibition was 3.31%.

For the compound `Cc1cc(C)c2c(CN3CCN(Cc4ccccc4)CC3)cc(=O)oc2c1`, the inhibition is 0.88%.

Consider `Fc1ccccc1N1CCN(C(c2ccncc2)c2nnnn2C2CCCC2)CC1` (stereo not given), for which the inhibition is -0.2%.

As to `O=C(NCCO)c1cccc(S(=O)(=O)N2CCCCC2)c1`, the inhibition was -4.67%.

On to `CC1CC(C)CN(C(=O)CN2C(=O)NC3(CCCCCC3)C2=O)C1` (stereo not given), for which the inhibition was 6.02%.

Regarding `COC(=O)CSc1nsc(SCC(=O)OC)c1C#N`, the inhibition is -0.76%.

For `N#Cc1c(SCC(=O)OCc2ccccc2)nsc1SCC(=O)OCc1ccccc1`, the inhibition was 14.1%.

Take `CC(=O)CSc1nsc(SCC(C)=O)c1C#N`: the inhibition was -3.69%.

`CSc1snc(SCC(N)=O)c1C#N`: the inhibition was -0.39%.

Regarding `CCC(C)N(C(=O)COC(=O)c1nc2nc(C)cc(C)n2n1)C1CCS(=O)(=O)C1` (stereo not given), the inhibition is 5.26%.

As to `CCCOc1ccc(CC2CCC(=O)NC2=O)cc1` (stereo not given), the inhibition was 5.69%.

Consider `COc1ccc(CNS(=O)(=O)c2ccc3c(c2)NC(=O)C(C)S3)cc1` (stereo not given), for which the inhibition is 6.65%.

Consider `CCc1c(C)sc(NC(=S)N2CCN(S(C)(=O)=O)CC2)c1C(=O)OC`, for which the inhibition is 0.54%.

Consider `CCc1c(C)sc(NC(=S)N2CC(C)OC(C)C2)c1C(=O)OC` (stereo not given), for which the inhibition is 3.86%.

For the compound `CCN(CC(=O)NCc1ccc(Cl)cc1)C(=O)CN1C(=O)NC(C)(c2ccccc2)C1=O` (stereo not given), the inhibition was -3.75%.

As to `CCOC(=O)C(C)NC(=O)c1cn(-c2ccc(OC)cc2)c(=O)c2ccccc12` (stereo not given), the inhibition was 3.17%.

In the case of `CCC(C)NC(=O)c1cn(-c2cccc(OC)c2)c(=O)c2ccccc12` (stereo not given), the inhibition was 4.02%.

As for `N#C/C(C(N)=O)=C1/SC=C(c2ccccc2)N1c1ccccc1`, the inhibition is -6.75%.

Regarding `NS(=O)(=O)c1ccc(NC(=S)NC(=O)c2ccc(Br)o2)cc1`, the inhibition was -3.72%.

For the compound `Cc1ccc(S(=O)(=O)NC(=O)Nc2ccc(C)cc2C)cc1`, the inhibition was -6.63%.
